Measured values from PubChem BioAssay AID1159580 (chemical genetic matrix, 2015).
Where “and” joins values, the source holds several entries; their conditions need not be identical. Identical values can stand only once. The whole screen tested about 5,500 compounds, of which about 2,000 (36%) were called active. Inconclusive results (about 18%) are left out. No stated cut-off is given here; in the data, active means normalized growth mostly below about 0.91 (no sharp cut-off); inconclusive means no clear call, values can overlap the other calls; inactive means mostly above about 0.92. Some of the results follow.

Experiment: chemical genetic growth profiling, strain panel (AID 1159580);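 further: tested at 20 µM; growth read once vehicle control cultures reached saturation at 30 °C; 1 = growth at the plate median or of vehicle wells; lower values mean less growth of the strain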
Details: S. cerevisiae deletion strains, growth OD

Measured: normalized growth

NC(N)=NCCN1CCCCCCC1
inactive: locus YAL013W, strain DEP1, hits give low values 1 | locus YAL021C, strain ccr4, hits give low values 1.02 | locus YAL026C, strain drs2, hits give low values 1.02 | locus YAL030W, strain snc1, hits give low values 1.03 | locus YBL061C, strain skt5, hits give low values 1.03 | locus YBR009C, strain hhf1, hits give low values 1.03 | locus YBR021W, strain FUR4, hits give low values 1.01 | locus YBR023C, strain chs3, hits give low values 1.03 | locus YBR171W, strain sec66, hits give low values 1.06 | locus YBR229C, strain ROT2, hits give low values 1 | locus YBR231C, strain swc5, hits give low values 0.999 | locus YBR279W, strain paf1, hits give low values 1.02 | locus YCL011C, strain gbp2, hits give low values 1.04 | locus YCL016C, strain dcc1, hits give low values 1.02 | locus YCL029C, strain bik1, hits give low values 1.01 | locus YCL061C, strain MRC1, hits give low values 1.03 | locus YCL069W, strain vba3, hits give low values 1.03 | locus YCR088W, strain abp1, hits give low values 1.03 | locus YDL005C, strain med2, hits give low values 1.04 | locus YDL035C, strain GPR1, hits give low values 1.01 | locus YDL040C, strain nat1, hits give low values 1.02 | locus YDL074C, strain BRE1, hits give low values 1.01 | locus YDL101C, strain DUN1, hits give low values 1 | locus YDL185W, strain tfp1, hits give low values 1.01 | locus YDL192W, strain arf1, hits give low values 1.03 | locus YDR001C, strain nth1, hits give low values 1.02 | locus YDR069C, strain doa4, hits give low values 1.02 | locus YDR101C, strain arx1, hits give low values 1.01 | locus YDR137W, strain rgp1, hits give low values 1.04 | locus YDR159W, strain sac3, hits give low values 1.05 | locus YDR162C, strain NBP2, hits give low values 1 | locus YDR195W, strain ref2 1.01 | locus YDR297W, strain sur2, hits give low values 1.03 | locus YDR318W, strain mcm21, hits give low values 1.02 | locus YDR334W, strain swr1, hits give low values 1.03 | locus YDR335W, strain msn5, hits give low values 1.03 | locus YDR388W, hits give low values 1.02 | locus YDR392W, strain spt3, hits give low values 0.986 | locus YDR502C, strain sam2, hits give low values 1.01 | locus YEL003W, strain gim4, hits give low values 1.02 | locus YEL037C, strain rad23, hits give low values 1.03 | locus YEL061C, strain CIN8 (second series), hits give low values 1.02 | locus YEL061C, strain CIN8, hits give low values 1.01 | locus YER015W, strain faa2, hits give low values 1.03 | locus YER016W, strain bim1, hits give low values 1.02 | locus YER110C, hits give low values 1.03 | locus YER111C, strain swi4, hits give low values 1.03 | locus YER155C, strain BEM2 (second series), hits give low values 1 | locus YER155C, strain BEM2, hits give low values 0.998 | locus YER167W, strain BCK2, hits give low values 1 | locus YFR010W, strain ubp6, hits give low values 1.03 | locus YGL078C, strain dbp3, hits give low values 1.04 | locus YGL086W, strain mad1, hits give low values 1 | locus YGL167C, strain pmr1, hits give low values 1.05 | locus YGL173C, strain kem1, hits give low values 1.03 | locus YGL227W, strain vid30, hits give low values 1.03 | locus YGL240W, strain doc1, hits give low values 1.02 | locus YGL248W, strain PDE1, hits give low values 1.01 | locus YGL253W, strain hxk2, hits give low values 1.02 | locus YGR078C, strain PAC10, hits give low values 1 | locus YGR135W, strain pre9, hits give low values 1.02 | locus YGR252W, strain gcn5, hits give low values 0.994 | locus YHR013C, strain ard1, hits give low values 1.05 | locus YHR027C, strain rpn1, hits give low values 1.03 | locus YHR030C, strain SLT2, hits give low values 1.01 and 0.977 | locus YHR079C, strain IRE1 (second series), hits give low values 1.02 | locus YHR079C, strain IRE1, hits give low values 0.983 | locus YHR094C, strain hxt1, hits give low values 1.02 | locus YHR129C, strain ARP1, hits give low values 1 | locus YHR142W, strain chs7, hits give low values 1.05 | locus YHR200W, strain rpn10, hits give low values 1.03 | locus YIL066C, strain RNR3, hits give low values 1.01 | locus YIL073C, strain SPO22, hits give low values 1.04 | locus YIL125W, strain kgd1, hits give low values 1.02 | locus YIR030C, strain dcg1, hits give low values 1.02 | locus YJL092W, strain hpr5, hits give low values 1.03 | locus YJL095W, strain BCK1 (second series), hits give low values 1.02 | locus YJL095W, strain BCK1, hits give low values 1.01 and 0.982 | locus YJL115W, strain asf1, hits give low values 1.03 | locus YJL129C, strain trk1, hits give low values 1.06 | locus YJL134W, strain LCB3, hits give low values 1 | locus YJL154C, strain vps35, hits give low values 1.01 | locus YJL164C, strain tpk1, hits give low values 1.04 | locus YJL166W, strain qcr8, hits give low values 1.04 | locus YJL168C, strain set2, hits give low values 1.03 | locus YJL187C, strain SWE1 (second series), hits give low values 1.01 | locus YJL187C, strain SWE1, hits give low values 1.04 | locus YJR043C, strain POL32, hits give low values 1 | locus YJR066W, strain TOR1, hits give low values 0.932 | locus YKL009W, strain mrt4, hits give low values 1.02 | locus YKL068W, hits give low values 1.01 | locus YKL085W, strain MDH1 (second series), hits give low values 1.01 | locus YKL085W, strain MDH1, hits give low values 1.01 | locus YKL160W, strain elf1, hits give low values 1.04 | locus YKR001C, strain vps1, hits give low values 1.03 | locus YKR026C, strain gcn3, hits give low values 1.03 | locus YKR091W, strain srl3, hits give low values 1.02 | locus YLL001W, strain dnm1, hits give low values 1.02 | locus YLL026W, hits give low values 1.03 | locus YLL041C, strain sdh2, hits give low values 1.02 | locus YLR027C, strain aat2, hits give low values 1.02 | locus YLR039C, strain RIC1, hits give low values 1 | locus YLR058C, strain SHM2, hits give low values 1.01 | locus YLR102C, strain apc9, hits give low values 1.02 | locus YLR113W, strain HOG1, hits give low values 0.985 | locus YLR221C, strain rsa3, hits give low values 1.05 | locus YLR258W, strain gsy2, hits give low values 1.03 | locus YLR262C, strain YPT6, hits give low values 1.03 | locus YLR268W, strain sec22, hits give low values 1.02 | locus YLR320W, strain mms22, hits give low values 1.05 | locus YLR330W, strain CHS5, hits give low values 1.01 | locus YLR342W, strain FKS1 (second series), hits give low values 1.02 | locus YLR342W, strain FKS1, hits give low values 1.06 | locus YLR357W, strain rsc2, hits give low values 1.03 | locus YLR370C, strain arc18, hits give low values 1.03 | locus YLR371W, strain rom2, hits give low values 1.02 | locus YLR384C, strain iki3, hits give low values 1.03 | locus YLR418C, strain cdc73, hits give low values 1.03 | locus YML016C, strain PPZ1, hits give low values 1.01 | locus YML032C, strain rad52, hits give low values 1.02 | locus YML120C, strain ndi1, hits give low values 1.04 | locus YML124C, strain tub3, hits give low values 1.03 | locus YMR058W, strain fet3, hits give low values 1.02 | locus YMR078C, strain ctf18, hits give low values 1.02 | locus YMR125W, strain sto1, hits give low values 1.03 | locus YMR129W, hits give low values 1.02 | locus YMR205C, strain PFK2, hits give low values 1.05 | locus YMR223W, strain ubp8, hits give low values 1.02 | locus YMR231W, strain pep5, hits give low values 1.04 | locus YMR307W, strain GAS1, hits give low values 0.992 | locus YNL067W, strain RPL9B, hits give low values 1 | locus YNL071W, strain lat1, hits give low values 1.03 | locus YNL128W, strain TEP1, hits give low values 1.02 | locus YNL183C, strain NPR1, hits give low values 0.959 | locus YNL233W, strain BNI4, hits give low values 1.01 | locus YNL248C, strain rpa49, hits give low values 1.04 | locus YNL250W, strain rad50, hits give low values 1.01 | locus YNL271C, strain bni1, hits give low values 1.02 | locus YNL298W, strain CLA4, hits give low values 1.03 | locus YNL307C, strain MCK1, hits give low values 1.02 | locus YNL322C, strain KRE1 (second series), hits give low values 1.05 | locus YNL322C, strain KRE1, hits give low values 1 | locus YNR049C, strain mso1, hits give low values 1.03 | locus YNR052C, strain pop2, hits give low values 1.01 | locus YOL012C, strain htz1 0.825 | locus YOL147C, strain pex11, hits give low values 1.02 | locus YOR001W, strain rrp6, hits give low values 0.997 | locus YOR061W, strain CKA2, hits give low values 1.01 | locus YOR069W, strain VPS5, hits give low values 1 | locus YOR070C, strain gyp1, hits give low values 1.05 | locus YOR080W, strain dia2, hits give low values 1.03 | locus YOR083W, strain WHI5, hits give low values 1.03 | locus YOR106W, strain vam3, hits give low values 1.05 | locus YOR136W, strain idh2, hits give low values 1.02 | locus YOR144C, strain elg1, hits give low values 1.02 | locus YOR184W, strain ser1, hits give low values 1.03 | locus YOR231W, strain MKK1, hits give low values 0.993 | locus YOR265W, strain rbl2, hits give low values 1.05 | locus YOR270C, strain vph1, hits give low values 1.07 | locus YOR290C, strain snf2, hits give low values 0.981 | locus YOR316C, strain cot1, hits give low values 1.02 | locus YPL051W, strain arl3, hits give low values 1.02 | locus YPL055C, strain LGE1, hits give low values 1.01 | locus YPL078C, strain atp4, hits give low values 1.03 | locus YPL106C, strain sse1, hits give low values 1.02 | locus YPL240C, strain hsp82, hits give low values 1.04 | locus YPL256C, strain CLN2, hits give low values 0.977 | locus YPR119W, strain clb2, hits give low values 1.03 | locus YPR141C, strain kar3, hits give low values 1.02 | locus YPR163C, strain tif3, hits give low values 1.03 | locus YPR167C, strain met16, hits give low values 1.02 | strain wtn01, hits give low values 1.03
active: locus YLR262C, strain YPT6 (second series), hits give low values 1.25 [resistant] | locus YNL209W, strain ssb2, hits give low values 0.87
